23 molecules from PubChem BioAssay (NCATS) can be followed below.

Assay [1] in a line: Viability qHTS for spleen associated tyrosine kinase inhibitor (SYKi) naive MV4-11 cells (AID 1963823). Also: nearly all actives have a fitted effect of over 40% in size. In short, it runs like this: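 SYK inhibitor-naive MV4-11 cells, 500 per well, exposed to compounds for 72 hr at 37 C, 5% CO2. Viability read as CellTiter-Glo luminescence after 10 min at room temperature.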
Assay [2] can be described thus: Viability qHTS for spleen associated tyrosine kinase inhibitor (SYKi) drug resistant MV4-11 cells (AID 1963824). Also: nearly all actives have a fitted effect of over 35% in size. A digest of the protocol:
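CellTiter-Glo luminescence, read 10 min after reagent addition, reports viability after a 72 hr compound exposure. Cells are an MV4-11 line made resistant to SYK inhibition, seeded at 500 per well onto compound-containing plates.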

“And” between values parts separate entries of the source, which are not always exact repeats. Equal values may be shown once. Results filed as inconclusive are left out. A number with no mark means an inactive call. The source made the active and inactive calls. Calls follow the shape of the dose curve; as a rule, active = well fitted cell-killing curve with a large enough effect; inconclusive = small, poorly fitted or top-dose-only effect, or effect the other way; inactive = no such curve, though single readings can be large or run the other way.
Potency is read from the fitted curve at half-maximal effect.

Turning to `COc1cc(O)cc2c1C(=O)OC(C)C2` (stereo unspecified), the Potency entry in assay [1] and in assay [2] was “inactive” throughout.

As for `Nc1nc(NC2CC2)cc(-c2cccc(Cl)c2Cl)n1`, the Potency in assay [1] was 10.3 µM (active); in assay [2], 7.31 µM (active).

Turning to `O=C(Nc1ccc(S(=O)(=O)Nc2ccccc2Cl)c(Cl)c1)c1ccccn1`, the Potency result in assay [1] is “inactive”. Besides, in assay [2], the Potency was 20.6 µM (active).

Regarding `CCCC(=O)C1CCN(c2ncnc3c2CN(C(=O)c2ccc(-c4ccccc4)cc2)CC3)CC1`, the Potency is 16.4 µM (active) in assay [1] and 20.6 µM (active) in assay [2].

As for `C[C@@H]1O[C@@H](O[C@H]2[C@@H]3C=CO[C@@H](O[C@@H]4O[C@H](CO)[C@@H](O)[C@H](O)[C@H]4O)[C@@H]3[C@@]3(CO)O[C@@H]23)[C@H](OC(=O)/C=C/c2ccccc2)[C@H](O)[C@H]1O`, the Potency result in assay [1] and in assay [2] was “inactive” throughout.

On to `CCN(CC)CCCS(=O)(=O)N[C@H](CCc1ccccc1)c1nc(Cc2ccc(Br)cc2)no1`, for which the Potency in assay [1] and in assay [2] was 20.6 µM (active) in each case.

For the molecule `C[C@@H]1[C@H](O)[C@@H]2OC(=O)C3=C2[C@H](CCC3)[C@@]12C[C@@H](c1ccoc1)OC2=O`, the Potency entry in assay [1] and in assay [2] was “inactive” each time.

As to `O=C(Nc1ccc(C(O)(C(F)(F)F)C(F)(F)F)cc1)c1ccc(C(F)(F)F)cc1`, the Potency in assay [1] and in assay [2] was 1.84 µM (active) in each case.

Regarding `Cc1nc2c(O)cccc2c(=O)[nH]1`, the Potency result in assay [1] and in assay [2] was “inactive” each time.

Take `CC1(C)CC[C@]2(C(=O)O)[C@H](O)C[C@]3(C)C(=CCC4[C@@]5(C)CC[C@H](O[C@@H]6O[C@H](CO[C@@H]7OC[C@H](O)[C@H](O)[C@H]7O[C@@H]7OC[C@@H](O)[C@H](O)[C@H]7O)[C@@H](O)[C@H](O)[C@H]6O[C@@H]6O[C@H](CO)[C@@H](O)[C@H](O)[C@H]6O)C(C)(C)C5CC[C@]43C)[C@@H]2C1` (stereo partly specified): in assay [1], the viability (% of control) was 92.2% [at 9.25 µM]. The viability, % of control in assay [2] was 103% [at 9.25 µM].

As for `C=C(C)C1CC2(CO)C(=CC1=O)CCC(O)C2C` (stereo unspecified), the Potency entry in assay [1] and in assay [2] was “inactive” in each case.

As to `C[C@H](/C=C/[C@@]1(O)[C@H](C)CC(=O)CC1(C)C)O[C@@H]1O[C@H](CO[C@@H]2OC[C@@H](O)[C@H](O)[C@H]2O)[C@@H](O)[C@H](O)[C@H]1O`, the Potency result in assay [1] and in assay [2] was “inactive” in each case.

In the case of `C=C1C(=O)OC2/C=C(/C)C3=CC(=O)C(C)(CC(OC(=O)/C(C)=C/COC(C)=O)C12)O3` (stereo unspecified), the Potency in assay [1] was 0.893 µM (active); in assay [2], 0.796 µM (active).

`C=C1C(=O)O[C@@H]2[C@H]1CC[C@H](C)[C@]1(CCC(=O)O1)C2(C)O` (stereo partly specified): the Potency in assay [1] is 16.4 µM (active); in assay [2], 6.51 µM (active).

For the molecule `CC(C)c1cc2c(c(O)c1O[C@@H]1O[C@H](CO)[C@@H](O)[C@H](O)[C@H]1O)CC1(O)CCC(O)C(C)(C)C1CC2` (stereo partly specified), the Potency result in assay [1] and in assay [2] was “inactive” throughout.

Regarding `COc1ccc(-c2nc(-c3cc(C(F)(F)F)cc(C(F)(F)F)c3)n(Cc3ccc(C(N)=O)cc3)c2-c2ccc(OC)cc2)cc1`, the Potency in assay [1] was 7.31 µM (active); in assay [2], 3.66 µM (active).

`O=C(O)C[C@H]1CCC(=O)[C@@H]1C/C=C\CCOC1OC(CO)C(O)C(O)C1O` (stereo partly specified): the Potency result in assay [1] and in assay [2] was “inactive” in each case.

Turning to `C=C(CCC1=C(C)[C@H]2[C@H](CC3[C@@H]4CC=C5C[C@@H](O)C[C@@H](O)[C@]5(C)C4[C@H](O)C[C@@]32C)O1)CO[C@@H]1O[C@H](CO)[C@@H](O)[C@H](O)[C@H]1O` (stereo partly specified), the Potency is 0.611 µM (active) in assay [1] and 0.485 µM (active) in assay [2].

Regarding `NC1CCCN(c2c(/C=C3\SC(=O)NC3=O)cccc2-c2ccccc2)C1` (stereo unspecified), the Potency in assay [1] is 2.06 µM (active) and 3.72 µM (active); in assay [2] it was 8.2 µM (active) and 13.2 µM (active).

In the case of `CC[C@H](C)[C@@H]1NC(=O)[C@H](Cc2ccc(OC)cc2)NC(=O)CCCSC[C@@H](C(=O)N2CCC[C@H]2C(=O)N[C@@H](CC(C)C)C(=O)NCC(N)=O)NC(=O)[C@H](CC(N)=O)NC(=O)[C@H](CCC(N)=O)NC1=O`, the Potency result in assay [1] and in assay [2] was “inactive” in each case.

With `C/C1=C\CC[C@H](C)CCO[C@@H]2O[C@H](CO[C@@H]3OC[C@](O)(COC1=O)[C@H]3O)[C@@H](O)[C@H](O)[C@H]2O`, the Potency result in assay [1] and in assay [2] was “inactive” each time.

For `C[C@@H]1CC[C@]2(C(=O)O[C@@H]3O[C@H](CO)[C@@H](O)[C@H](O)[C@H]3O)CC[C@]3(C)C(=CCC4[C@@]5(C)C[C@@H](O)[C@H](O)C(C)(C)C5CC[C@]43C)C2[C@]1(C)O` (stereo partly specified), the Potency entry in assay [1] and in assay [2] was “inactive” in each case.

Regarding `CSc1nc(N)cc(Oc2ccc(-c3nc(Nc4cccc(C(F)(F)F)c4)n[nH]3)cc2)n1`, the Potency in assay [1] was 1.16 µM (active); in assay [2], 1.03 µM (active).
